# Records with an inconclusive call do not appear. A number with no mark means an inactive call. The source made the active and inactive calls. Calls come from the whole dose curve; as a rule, active = well fitted cell-killing curve with a large enough effect in the repeat runs; inconclusive = weak or mixed curves, or effect the other way; inactive = no such curve, though single readings can be large or run the other way.
# Assay: qHTS assay to identify small molecule antagonists of the sonic hedgehog signaling (Shh) pathway - cell viability counter screen (AID 1259367); note: nearly all actives have a fitted effect of over 55% in size
# Conditions: NIH/3T3 Gli1-Luc viability, CellTiter-Fluor, 24 h; series mostly up to 92.4 µM
# Text: National Center for Advancing Translational Sciences [NCATS]
# NIH Chemical Genomics Center [NCGC]
# U.S. Environmental Protection Agency [EPA]
# National Institutes of Environmental Health Sciences [NIEHS]
# National Toxicology Program [NTP]
# U.S. Food and Drug Administration [FDA]
# The sonic hedgehog (Shh) pathway is essential for normal embryonic development. Dysregulation of the Shh pathway can cause severe developmental defects in organs. Therefore chemicals that interfere with the pathway are potential developmental toxicants. A cell line designated 3T3Gli1-Luc (DMB/OARSA/CFSAN/FDA, Laurel, MD), a NIH/3T3 derived clone containing stably integrated Gli1-Luc reporter is used to detect chemical interference of the Shh pathway, by changes in the expression of the firefly Luc gene under the control of the Gli1 transcriptional response element. This cell line was used to screen Tox21 libraries for identifying and prioritizing the potential developmental toxicants that interfere Shh pathway. Conditioned medium-stimulated mode was used to screen for chemicals inhibiting Shh signaling. The cytotoxicity of the compounds was tested in parallel by measuring the cell viability using CellTiter-Fluor assay system (Promega, Madison, WI) in the same wells.
# Tox21 Assay Protocol Summary:
# 3T3 Gli1-Luc cells were dispensed at 2,000 per well in 5uL of culture medium into white solid bottom 1536-well plates (Greiner Bio-One, Monroe, NC) using a Multidrop Combi (Thermo Scientific, Waltham, MA) dispenser. The assay plates were incubated at 37 C and 5% CO2 for 4hr, and then 23nL of compounds dissolved in DMSO and positive control were transferred using a Pintool station (Wako, San Diego, CA). The compound transfer was followed by the addition of 1ul conditioned medium or assay buffer using two separate tips of Flying Reagent Dispenser (FRD, Aurora Discovery, San Diego, CA). The assay plates were incubated at 37C and 5% CO2 for 24hr. For viability read, after 23hr of compound treatment, 1uL of CellTiter-Fluor reagent (Promega Corporation, Madison, WI) was added to each well of the assay plates using Flying Reagent Dispenser (FRD, Aurora Discovery, San Diego, CA) and incubated the assay plates at 37C for 1hr. The fluorescence signal was quantified using a ViewLux plate reader (Perkin Elmer, Shelton, CT).
# % is set by controls: 0 for no effect and ±100 for the full control effect.
SMILES,outcome,"viability change, negative = cytotoxic"
C=CCOC(=O)CCCCCCCC,inactive,–
CC(C)(C)C(=O)CCc1ccc(Cl)cc1,inactive,–
COC(=O)c1ccc(C(=O)O)cc1,inactive,–
CC/C=C\CCCCCCCCCCOC(C)=O,inactive,–
O=C(CCBr)N1CCN(C(=O)CCBr)CC1,inactive,–
O=C(O)CCC(=O)Nc1ccc(S(=O)(=O)Nc2nccs2)cc1,inactive,–
CC(=O)OC/C=C(/C)CCC=C(C)C,inactive,–
C/C(Cl)=C/CCl,inactive,–
CC(CN1CC(=O)NC(=O)C1)N1CC(=O)NC(=O)C1 (stereo not given),inactive,–
CC(=O)OC1CCC(C(C)(C)C)CC1 (stereo not given),inactive,–
CC(C)=CCC/C(C)=C\C#N,inactive,–
COc1cnc(NS(=O)(=O)c2ccc(N)cc2)nc1,inactive,–
COC(=O)/C=C(\C)CCC=C(C)C,inactive,–
c1coc(Cn2cccc2)c1,inactive,–
CC12CCCC=C1C(=O)OC2=O (stereo not given),inactive,–
CCCCCCCCS(=O)(=O)O,inactive,–
OCCC(F)(F)C(F)(F)C(F)(F)C(F)(F)C(F)(F)C(F)(F)F,inactive,–
N#Cc1cc(NC(=O)C(=O)O)c(Cl)c(NC(=O)C(=O)O)c1,inactive,–
O=C(O)CCCCCCCCCC(=O)O,inactive,–
C[C@@H]1CCC[C@H](C)N1CCCC(O)(c1ccccc1)c1ccccn1 (stereo not given in full),inactive,–

SMILES,outcome,"viability change, negative = cytotoxic"
CN(C)CCc1c[nH]c2ccc(C[C@H]3COC(=O)N3)cc12,inactive,–
N[C@H]1C(O)O[C@H](CO)[C@@H](O)[C@@H]1O (stereo not given in full),inactive,–
O=S(=O)(O)c1cc(I)c(O)c2ncccc12,inactive,–
COC(=O)C(c1ccccc1Cl)N1CCc2sccc2C1 (stereo not given),inactive,–
CC/C=C\CCOC(=O)c1ccccc1,inactive,–
CCCc1ccc(O)c(OC)c1,inactive,–
CCCCN(CCCC)CCCCCCN(CCCC)CCCC,inactive,–
C[Si](C)(C)O[Si](O)(O)O,inactive,–
CCCCNCC,inactive,–
O=C(O)COc1ccc2ccccc2c1,inactive,–
O=C1Nc2ccccc2C1=O,inactive,–
CCOC(=O)CC,inactive,–
C=CC(=O)OCCOCCOCC,inactive,–
c1cc2ccc3ccc4ccc5cccc6c(c1)c2c3c4c56,–,-2.17% [at 3.27 µM]
CCCc1ncc(C(=O)O)s1,inactive,–
CCCCCCCCOCCC#N,inactive,–
CCCOc1ccc(C(=O)OCCN(CC)CC)cc1N,inactive,–
Cc1cc(C)c(C)c(C)c1,inactive,–
C=CCN1CCc2nc(N)sc2CC1,inactive,–
CC(C)OC(=O)C(C(=O)OC(C)C)=C1SC=CS1,inactive,–
